According to PubChem BioAssay (NCI):
About 83,000 compounds went through this panel and 20% of them were active in at least one assay; those are over-represented in the sample as a whole.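 Results are percent growth after 48 hours of single-concentration exposure. 100 means growth as in untreated cells, lower positive values show inhibition; negative values down to -100 show cell death.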 A number with no mark means an inactive call. Active and inactive are the calls of the source. How the source made its calls: active means growth percent below 10; inactive means the rest.

What follows are compounds tested on A498 renal (assay: NCI-60 one-dose screen, 48 h (100 = growth as untreated, 0 = no growth, -100 = all killed)). Details: 10 µM unless noted.
In the case of COc1ccc(/C(C)=C(\c2ccc(Cl)cc2)c2ccc(OCCN3CCCC3)cc2)cc1F, the growth is reported as 68%.
Nc1c(-c2nc3ccccc3c(=O)[nH]2)nnn1-c1ccc(Cl)cc1 was tested, and the growth was 57.4%.
With Clc1ccc(-c2cn(-c3ccccc3)c(-c3ccccc3)n2)cc1 the growth was 88.4%.
In the case of COc1cc(C2C=C(c3cccc(NC(C)=O)c3)Nc3ncnn32)cc(OC)c1OC (stereo not given), the growth is reported as 1.13% (active).
With COc1cc(NC(=O)c2cc(O)c(CC=C(C)C)c(O)c2)cc2c1O[C@]1(C)CC[C@@H](O)C(C)(C)[C@H]1C2 the growth was -2.7% (active).
Clc1ccc(/C=C/c2nc(Nc3ccc(Cl)cc3)c3ccccc3n2)cc1 gave a growth of 94.9%.
C=C1C(=O)O[C@H]2[C@H]1CC/C(COC(=O)/C=C\C(=O)NCc1ccc(Cn3c(=O)sn(CCCC)c3=O)cc1)=C\CC[C@@]1(C)O[C@@H]21 showed a growth of 11.2%.
O=[N+]([O-])c1ccc2[nH]cc(-c3c4ccsc4cc4[nH]c5ccc([N+](=O)[O-])cc5c34)c2c1 was tested, and the growth was -16.6% (active).
CC1=NN(c2cccc(Cl)c2)C(=O)/C1=C\c1cn(CC(O)CN2CCCCC2)c2ccccc12 (stereo not given) was tested, and the growth was 80.2%.
Clc1ccc(-c2nc(NCCc3ccccc3)nc3c(NCCc4ccccc4)cnn23)cc1 was tested, and the growth was 71.4%.
For O=C(C[C@@]1(O)C(=O)Nc2c(Cl)ccc(Cl)c21)c1ccc(C2CC2)cc1, the growth was -32.7% (active).
CCC(O)(C(c1ccccc1)c1ccccn1)C(c1ccccc1)c1ccccn1 (stereo not given) showed a growth of 96.7%.
Compound Cc1nc(Nc2ccc(S(=O)(=O)Nc3cc(C)on3)cc2)c2ccccc2n1 has a growth of 94.3%.
In the case of CCOc1cc(C2C(Cl)C(=O)N2n2cnnc2)ccc1O (stereo not given), the growth is reported as 101%.
NC(=Nc1ccc(N)cc1)C(N)=Nc1ccc(N)cc1 gave a growth of 91.3%.
CCCCCCCCCCCCCCCCCC1=NCCN1C(=O)OCCO showed a growth of 89.1%.
Compound NC(=S)c1csc(CCNC(=O)c2ccccc2)n1 has a growth of 89.6%.
With Nc1c(-c2nc3ccc(Br)cc3c(=O)[nH]2)nnn1-c1ccccc1 the growth was 87.4%.
O=C(Oc1ccc[nH]c1=O)c1cc([N+](=O)[O-])cc([N+](=O)[O-])c1 gave a growth of 108%.
With CSc1ccc(Cl)c(C(=O)Nc2sccc2C(N)=O)c1 the growth was 94.2%.
OCCCCc1nccc2c1[nH]c1ccccc12 was tested, and the growth was 112%.
CCOC(=O)c1sc(-c2ccc(OS(=O)(=O)c3ccc(C(C)(C)C)cc3)c(C=O)c2)nc1C showed a growth of 57%.
CCOC(=O)c1cnn2c(-c3ccc(Cl)cc3)nc(NCc3ccccc3)nc12 showed a growth of 31.5%.
For COc1ccc(/C=C2\COc3ccc(O)cc3C2=O)cc1OC, the growth was 90.6%.
With CS(=O)(=O)c1ccc(N/N=C/c2c(-c3ccc(S(C)(=O)=O)cc3)[nH]c3ccc(F)cc23)cc1 the growth was 25.9%.
Work on N#Cc1cnn2c(-c3ccc(Cl)cc3)nc(NCCc3ccccc3)nc12 yielded a growth of 101%.
For Cc1nc(Nc2cccc(NC(=O)Nc3ccc(Cl)cc3)c2)c2ccccc2n1, the growth was 81.8%.
In the case of Nc1ccc(-c2cc3c(Nc4ccc(OCc5cccc(F)c5)c(Cl)c4)ncnc3s2)cc1, the growth is reported as 39.3%.
O=[N+]([O-])c1ccc(-c2cc3c(Nc4ccc(Sc5nc6ccccc6s5)c(Cl)c4)ncnc3s2)cc1 was tested, and the growth was -0.884% (active).
C=C1c2c(C)nn(-c3ccc(O)cc3)c2N(C)C23C[C@@H]1C1(C)c4c(C)nn(-c5ccc(O)cc5)c4N(C)C(C)(C[C@H]12)C3 (stereo not given in full) was tested, and the growth was 34.8%.
CN(C)CCC(O)(Cc1ccccc1)c1ccccc1 (stereo not given) showed a growth of 185%.
Compound NS(=O)(=O)c1cnccc1-n1ccc(=O)c(S(N)(=O)=O)c1 has a growth of 85.4%.
In the case of Oc1[nH]c2ccccc2c1/C=c1/cc2c(c(-c3ccc(F)cc3)n1)=Nc1ccccc1-2, the growth is reported as -4.07% (active).
Work on CCOC(=O)C1=C(C)NC(SCc2nnc(-c3ccc(Cl)cc3)o2)=NC1c1ccc(Cl)cc1Cl (stereo not given) yielded a growth of 77.7%.
Compound CCCCN(Cc1ccc(C(=O)NO)cc1)C(=O)Nc1ccc(OCCCCCCCCCn2cc(CCCCC(=O)N[C@H](C(=O)N3C[C@H](O)C[C@H]3C(=O)NCc3ccc(-c4scnc4C)cc3)C(C)(C)C)nn2)cc1 has a growth of 66.5%.

Each compound was assayed on CCRF-CEM leukemia in the same assay as above. Details: 10 µM unless noted.
Work on COc1ccc(/C(C)=C(\c2ccc(Cl)cc2)c2ccc(OCCN3CCCC3)cc2)cc1F yielded a growth of 31.2%.
Compound Nc1c(-c2nc3ccccc3c(=O)[nH]2)nnn1-c1ccc(Cl)cc1 has a growth of 90.2%.
In the case of O=C(/C=C/C12c3ccccc3C(c3ccccc31)C1C(=O)NC(=O)C12)c1ccc(Cl)cc1 (stereo not given), the growth is reported as 11.5%.
In the case of Clc1ccc(-c2cn(-c3ccccc3)c(-c3ccccc3)n2)cc1, the growth is reported as -3.48% (active).
Compound COc1cc(C2C=C(c3cccc(NC(C)=O)c3)Nc3ncnn32)cc(OC)c1OC (stereo not given) has a growth of 11.5%.
In the case of COc1cc(NC(=O)c2cc(O)c(CC=C(C)C)c(O)c2)cc2c1O[C@]1(C)CC[C@@H](O)C(C)(C)[C@H]1C2, the growth is reported as 13%.
In the case of Clc1ccc(/C=C/c2nc(Nc3ccc(Cl)cc3)c3ccccc3n2)cc1, the growth is reported as 102%.
In the case of C=C1C(=O)O[C@H]2[C@H]1CC/C(COC(=O)/C=C\C(=O)NCc1ccc(Cn3c(=O)sn(CCCC)c3=O)cc1)=C\CC[C@@]1(C)O[C@@H]21, the growth is reported as -26.1% (active).
In the case of O=[N+]([O-])c1ccc2[nH]cc(-c3c4ccsc4cc4[nH]c5ccc([N+](=O)[O-])cc5c34)c2c1, the growth is reported as 7.42% (active).
CC1=NN(c2cccc(Cl)c2)C(=O)/C1=C\c1cn(CC(O)CN2CCCCC2)c2ccccc12 (stereo not given) showed a growth of 41.9%.
Clc1ccc(-c2nc(NCCc3ccccc3)nc3c(NCCc4ccccc4)cnn23)cc1 showed a growth of 82.6%.
O=C(C[C@@]1(O)C(=O)Nc2c(Cl)ccc(Cl)c21)c1ccc(C2CC2)cc1 was tested, and the growth was 15.9%.
CCC(O)(C(c1ccccc1)c1ccccn1)C(c1ccccc1)c1ccccn1 (stereo not given) showed a growth of 114%.
In the case of Cc1nc(Nc2ccc(S(=O)(=O)Nc3cc(C)on3)cc2)c2ccccc2n1, the growth is reported as 103%.
In the case of CCOc1cc(C2C(Cl)C(=O)N2n2cnnc2)ccc1O (stereo not given), the growth is reported as 93.6%.
With CCCCCCCCCCCCCCCCCC1=NCCN1C(=O)OCCO the growth was -2.98% (active).
NC(=S)c1csc(CCNC(=O)c2ccccc2)n1 gave a growth of 90.3%.
O=C1CCC(N2C(=O)c3cccc(NCCCC4CCN(CCNC(=O)c5cc6c(o5)C(=O)c5ccccc5C6=O)CC4)c3C2=O)C(=O)N1 (stereo not given) showed a growth of 21%.
Compound Nc1c(-c2nc3ccc(Br)cc3c(=O)[nH]2)nnn1-c1ccccc1 has a growth of 93.3%.
COc1ccc(-c2cc(-c3ccc(Nc4nc(Nc5ccccc5)nc(Nc5ccc(Cl)cc5)n4)cc3)nc(N)n2)cc1 showed a growth of 27.1%.
With CSc1ccc(Cl)c(C(=O)Nc2sccc2C(N)=O)c1 the growth was 94.1%.
CCOC(=O)c1sc(-c2ccc(OS(=O)(=O)c3ccc(C(C)(C)C)cc3)c(C=O)c2)nc1C showed a growth of 29.9%.
CCOC(=O)c1cnn2c(-c3ccc(Cl)cc3)nc(NCc3ccccc3)nc12 gave a growth of 66.9%.
With COc1ccc(/C=C2\COc3ccc(O)cc3C2=O)cc1OC the growth was 3.05% (active).
CS(=O)(=O)c1ccc(N/N=C/c2c(-c3ccc(S(C)(=O)=O)cc3)[nH]c3ccc(F)cc23)cc1 was tested, and the growth was 4.8% (active).
With N#Cc1cnn2c(-c3ccc(Cl)cc3)nc(NCCc3ccccc3)nc12 the growth was 96.4%.
Compound Cc1nc(Nc2cccc(NC(=O)Nc3ccc(Cl)cc3)c2)c2ccccc2n1 has a growth of 82.9%.
Nc1ccc(-c2cc3c(Nc4ccc(OCc5cccc(F)c5)c(Cl)c4)ncnc3s2)cc1 was tested, and the growth was 24%.
In the case of O=[N+]([O-])c1ccc(-c2cc3c(Nc4ccc(Sc5nc6ccccc6s5)c(Cl)c4)ncnc3s2)cc1, the growth is reported as 34.6%.
C=C1c2c(C)nn(-c3ccc(O)cc3)c2N(C)C23C[C@@H]1C1(C)c4c(C)nn(-c5ccc(O)cc5)c4N(C)C(C)(C[C@H]12)C3 (stereo not given in full) was tested, and the growth was 4.13% (active).
For CN(C)CCC(O)(Cc1ccccc1)c1ccccc1 (stereo not given), the growth was 112%.
In the case of NS(=O)(=O)c1cnccc1-n1ccc(=O)c(S(N)(=O)=O)c1, the growth is reported as 88.5%.
With COc1cc(/C=C/C(=O)c2ccc(Nc3nc(Nc4ccccc4)nc(Nc4ccc(Cl)cc4)n3)cc2)cc(OC)c1OC the growth was 18.5%.
CCOC(=O)C1=C(C)NC(SCc2nnc(-c3ccc(Cl)cc3)o2)=NC1c1ccc(Cl)cc1Cl (stereo not given) gave a growth of 27.4%.
In the case of CCCCN(Cc1ccc(C(=O)NO)cc1)C(=O)Nc1ccc(OCCCCCCCCCn2cc(CCCCC(=O)N[C@H](C(=O)N3C[C@H](O)C[C@H]3C(=O)NCc3ccc(-c4scnc4C)cc3)C(C)(C)C)nn2)cc1, the growth is reported as 13%.
